Molecules are shown by their SMILES. Several values for one entry are separate records, joined by “and”; a condition that tells them apart may be missing. Identical values can stand only once. This is part of a sample that, as a whole, favours compounds with a hit. Of some 83,000 tested, about 20% had one in any assay.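 A percent growth of 40 corresponds to 60% growth inhibition; 0 means no net growth; -100 means all cells died. Active threshold: below 10.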 Values without a mark were called inactive.

For 39 compounds, growth results are on record in PubChem BioAssay (NCI).

The first experiment concerns EKVX NSCLC. Nature of the experiment: NCI-60 one-dose screen, 48 h (100 = growth as untreated, 0 = no growth, -100 = all killed). The settings on record: 10 µM. The procedure:
Growth inhibition of the EKVX human Non-Small Cell Lung tumor cell line is measured as a screen for anti-cancer activity. Cells are grown in 96 well plates and exposed to the test compound for 48 hours. Compounds are tested at a single concentration, which is 10^-5 M for most compounds. The reported endpoint is percent growth (GI% or GIPRCNT), where numbers from 0 - 100% represent growth inhibition, and numbers from -100% - 0 represent cell death. For example, a value of 40 represents 60% growth inhibition. A value of 0 means no net growth occurred over the course of the experiment. A value of -40 indicates 40% of cells at the beginning of the experiment died by the end of the experiment. A value of -100 means all cells are dead at the end of the experiment.
NCI-60 Human Tumor Cell Lines Screen was performed using the standard one-dose NCI protocol, which is described in more detail at https://dtp.cancer.gov/discovery_development/nci-60/default.htm.
Compounds with GIPRCNT values below 10 were considered active. Activity score was based on GIPRCNT using the following formula: […]
Score is 0 for GIPRCNT values of 100 or above, 50 for GIPRCNT values of 0, and 100 for GIPRCNT values of -100.
On to `S=c1nc[nH]c2nc[nH]c12`, for which the growth was 89.9%.

Still in this experiment, the particulars now being: 10 µM unless noted.
For `Nc1ccccc1SC1CC(=O)N(c2ccc(I)cc2)C1=O` (stereo not given), the growth is 90.6%.
Same read-out and setting: the value for `CCN(CC)Cc1cc2[nH]c3c4ccc(Cl)cc4ncc3c2cc1OC` was 83.5% and 75%; that for `CC(=O)c1cc2ccccc2o1` was 106%; that for `COc1ccc(COC=O)cc1` was 109%.
On the same count and under the same terms, the value for `CC(=O)Oc1ccc(C2(c3ccc(OC(C)=O)cc3)C(=O)Nc3ccccc32)cc1` was 86% and 85.8%.
On the same count and under the same terms, the value for `CCNCc1ccccc1` was 111%; that for `c1ccc2c[n+](Cc3ccc4ccccc4n3)ccc2c1` was 82.5%.
For the compound `Cc1cc(-c2ccc(N=Nc3c(C)nn(-c4ccc(S(=O)(=O)O)cc4)c3O)c(C)c2)ccc1N=Nc1ccc(O)c(C(=O)O)c1`, the growth was 104%.
Consider `O=C(N=C1C(=O)C2(CCCCC2)C2(N=C(c3ccccc3)OC2=O)C12CCCCC2)c1ccccc1` (stereo not given), for which the growth is 70.5%.
The same measure, in the same setting: the value for `OCc1ccccc1F` was 110%; that for `O=c1[nH]nnc2cc(Cl)ccc12` was 105% and 97.3%.
On the same count and under the same terms, the value for `O=C(O)Cc1cc(=O)[nH]n(-c2ccccc2)c1=O` was 96%; that for `COc1ccc(/C=C/C(=O)O)cc1OC` was 106% and 103%; that for `CC(C)(C)C1=CC(=O)C(C(C)(C)C)=CC1=O` was 97.6% and 108%.
On the same count and under the same terms, the value for `O=C(O)/C=C/C=C/c1ccccc1` was 100%; that for `CC1CC(O)CC(C)(C)C1.CC1CC(O)CC(C)(C)C1.CC1CC(O)CC(C)(C)C1.CC1CC(O)CC(C)(C)C1.[Ti]` (stereo not given) was 93.6%; that for `CC(C)(C)OC(=O)CC1(O)CCCCC1` was 102%.
Consider `O=C1c2ccccc2C(c2ccccc2)C1c1ccccc1` (stereo not given), for which the growth was 80.2%.
Same read-out and setting: the value for `CCN(CC)CCO/N=C1\CC(c2ccc(OC)c(OC)c2)Oc2ccccc21` (stereo not given) was 96.3%; that for `CCOC(C)=N` was 134%.
For `Cc1cc(O)c(C(C)C)cc1N=O`, the growth was 101% and 102%.
The same measure, in the same setting: the value for `CC(NC(=O)CCl)c1ccccc1` (stereo not given) was 99%; that for `COc1ccc(CCn2cnn3c(=O)c4ccccc4nc3c2=O)cc1OC` was 106%.
On the same count and under the same terms, the value for `CCCCCCCCCCCCCCCCC(=O)O` was 106%; that for `CCCC(=O)Oc1ccc2ccccc2c1` was 101%; that for `Cc1ccc(C(=O)c2ccc(C)cc2)cc1` was 92.6% and 101%.
Turning to `O=C(O)C(Cc1ccc(OS(=O)(=O)Cc2ccccc2)cc1)NS(=O)(=O)Cc1ccccc1` (stereo not given), the growth is 102% and 115%.
Still for that read-out and setting: the value for `CCOC(=O)C(N)Cc1cc(I)c(O)c(I)c1` (stereo not given) was 101% and 113%.
The same measure, in the same setting: the value for `Cc1nc2c(=O)[nH]c(=S)[nH]c2[nH]c1=O` was 102% and 109%; that for `COC(=O)c1nc(N)nc(C(=O)OC)c1C(=O)c1cccc2ccccc12` was 103%; that for `CC(=O)Oc1cc(C)c(OC(C)=O)c(C)c1C` was 95.8%.
Same read-out and setting: the value for `CCOC(=O)c1ccc(C(=N)N)cc1` was 103%; that for `CCOC(=O)c1csc(N)n1` was 99.2% and 99%.
With `COC1C(OC(N)=O)C(O)C(Oc2ccc3c(O)c(NC(=O)c4ccc(O)c(CC=C(C)C)c4)c(=O)oc3c2C)OC1(C)C` (stereo not given), the growth is 109%.
On the same count and under the same terms, the value for `O=C(O)c1ccc2c3ccc(C(=O)O)c4c(C(=O)O)ccc(c5ccc(C(=O)O)c1c25)c43` was 101%.
Turning to `O=C(c1ccccc1)C1(Br)CCCCC1`, the growth was 87.3%.
The same measure, in the same setting: the value for `O=C1CCC(=O)N1CC1CC2CCC1C2` (stereo not given) was 99% and 83.1%; that for `CN(C=O)c1ccccc1` was 86.6%.

Staying with this experiment, now noted: 50 µM.
Take `S=c1nc[nH]c2nc[nH]c12`: the growth is 73.9%.
